Only some compounds are listed: those with a hit (about 6.6% of all), similar ones and a draw of the others.
Anthrax LF prot = anthrax lethal factor protease inhibition. inhibition, % at 10 µM. multiplex microsphere protease cleavage assay, LF. actives 0.12% (n = 360,000). P15917
FBA Mtb inh = inhibitors of M. tuberculosis fructose-bisphosphate aldolase. purified M. tuberculosis FBA, fluorescence read-out. inhibition, % at 1 µM. actives 2.3% (n = 360,000). AID 588726; in the data active = inhibition above about 27%
Target sequence (P9WQA3 whole entry, looked up): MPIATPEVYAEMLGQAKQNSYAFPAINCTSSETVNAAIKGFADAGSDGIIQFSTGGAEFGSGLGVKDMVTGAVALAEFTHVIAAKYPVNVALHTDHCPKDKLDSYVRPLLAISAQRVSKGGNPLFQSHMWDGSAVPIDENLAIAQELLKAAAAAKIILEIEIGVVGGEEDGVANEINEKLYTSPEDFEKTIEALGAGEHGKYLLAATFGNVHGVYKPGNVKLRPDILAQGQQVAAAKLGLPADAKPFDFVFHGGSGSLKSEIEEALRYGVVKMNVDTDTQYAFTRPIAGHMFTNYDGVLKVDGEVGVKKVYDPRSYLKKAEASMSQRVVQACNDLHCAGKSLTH
BoNT-F LC inh = BoNT F light chain protease inhibition | Multiplex microsphere protease cleavage assay, flow cytometry | inhibition, % at 10 µM | actives 0.22% (n = 360,000); in the data active = inhibition above about 35%, passing the limit was not always enough; inconclusive = no clear call, values can overlap the other calls
GDH-TPI counter = inhibits GDH-TPI coupling enzymes, artifact for Mtb FBA screen; GDH-TPI coupled enzyme counterscreen, NADH absorbance; inhibition, % at 4.8 µM; actives 1.2% (n = 360,000); AID 588335; in the data active = inhibition above about 30%
BoNT A protease = inhibitors of Botulinum neurotoxin A light chain protease. multiplex microsphere protease substrate cleavage, flow cytometry. inhibition, % at 10 µM. actives 0.17% (n = 360,000). AID 588499
Bead autofluor = compound fluorescence in toxin protease inhibitor counterscreen; compound autofluorescence counterscreen, microsphere flow cytometry; active compounds read high; fluorescence intensity (concentration not given with the values); actives 3.1% (n = 360,000); in the data active = fluorescence intensity above about 16000; inconclusive = no clear call, values can overlap the other calls
Numbers stand for hits; – = inactive; ? = inconclusive; · = no result given; + = active, no number. Cut-off read from the data, not from the text of the source, unless noted: active = inhibition above about 30%; inconclusive = no clear call, values can overlap the other calls; inactive = below that.

SMILES | Anthrax LF prot | FBA Mtb inh | BoNT-F LC inh | GDH-TPI counter | BoNT A protease | Bead autofluor
Nc1nccnc1C(=O)OCC(=O)N1CCN(S(=O)(=O)c2ccc(Cl)cc2)CC1 | – | 148.5 | – | – | – | –
O=C(C1CCN(S(=O)(=O)c2cnc[nH]2)CC1)N1CCN(c2ccc([N+](=O)[O-])cc2)CC1 | – | – | – | – | – | –
COCCCn1c(N)c(C(=O)OCCOC)c2nc3ccccc3nc21 | – | + | – | – | – | –
COc1cc(NC(=O)N[C@H](C(=O)O)C(C)C)cc(OC)c1 | – | – | – | – | – | 21545
O=c1c2ccccc2ncn1CCCOc1ccccc1[N+](=O)[O-] | – | – | – | – | – | 20774
Cc1ccc(-c2nnc3ccc(SCC(=O)Nc4cc(C)on4)nn23)cc1 | – | – | – | – | – | 20468
Cc1nc2c(C)cccn2c(=O)c1NC(=O)c1ccc(Br)o1 | · | – | · | 33 | · | ·
CC(C)(C)NC(=O)CSc1nsc(SCC(=O)NC(C)(C)C)c1C#N | – | – | – | – | – | 17119
CCc1ccc(N2CC(C(=O)N3CCN(S(=O)(=O)c4cccc(F)c4)CC3)CC2=O)cc1 (configuration not stated) | – | – | – | – | – | –
COCCCNCCCCOc1c(Cl)cc(C)cc1Br | – | – | – | – | ? | 22891
Cc1ccc(S(=O)(=O)NCC(=O)NCC(=O)N(C)Cc2ccc3ccccc3c2)cc1C | – | – | – | – | – | –
COc1ccc(-c2nc(-c3cccs3)c(-c3cccs3)[nH]2)cc1OC | – | – | – | – | – | –
CCOC(=O)CSc1nnc2c3ccccc3n(CC)c2n1 | – | – | ? | – | – | –
COc1cc(NC(=O)CCC(=O)N2CCN(S(=O)(=O)c3ccc(C)cc3)CC2)cc(OC)c1 | – | – | – | – | – | –
Cc1cccc(N/N=C/c2c(O)[nH]c(=S)[nH]c2=O)c1 | – | – | – | – | – | –
CN(C(=O)c1cnccn1)c1nnc(-c2cnccn2)s1 | – | – | – | 31.3 | – | –
CC(=O)c1ccc(NC(=O)/C(=C\c2cccs2)NC(=O)c2ccco2)cc1 | – | – | – | 33.0 | – | –
CCN1C(=O)/C(=C\N(C(C)=O)c2ccccc2)OC1=S | – | – | – | 63 | – | –
CC1(C)CC(=O)C2=C(C1)Nc1ccccc1NC2c1ccc2c(c1)OCO2 (configuration not stated) | – | – | – | 41 | – | –
CN1CCN(c2ccccc2NC(=O)c2ccc([N+](=O)[O-])cc2Cl)CC1 | – | – | – | – | – | –
N[C@@H](Cc1ccccc1)C(=O)N1CCC(C(=O)N[C@@H](Cc2c[nH]c3ccccc23)C(=O)O)CC1 | – | – | – | – | – | –
O=C(NCCCn1ccnc1)c1ccc(N2CCCCC2)c([N+](=O)[O-])c1 | – | – | – | – | – | –
CCOC(=O)c1c(SC)[nH]c2c(Cl)cccc2c1=O | – | – | – | – | – | –
CCOC(=O)c1cnc2scnn2c1=O | – | – | – | – | – | –
c1ccc(N=Nc2ccc(C3=NCCO3)cc2)cc1 | – | – | – | 35.9 | – | –
SMILES | Anthrax LF prot | FBA Mtb inh | BoNT-F LC inh | GDH-TPI counter | BoNT A protease | Bead autofluor
COc1ccc(-c2nnn(CC(=O)N3CCOCC3)n2)cc1 | – | – | – | – | – | –
CCOc1cc(C2C(C(=O)N3CCCCC3)=C(C)NC3=C2C(=O)CC(C)(C)C3)ccc1O (configuration not stated) | – | – | – | – | – | 23188
CC(=O)c1cccc(OCC(O)CN2CC=C(c3ccccc3)CC2)c1 (configuration not stated) | – | – | – | – | ? | 19622
COc1cc2c(oc(=O)c3cc(C)cc(OC)c32)c2c(C3OC(C)C(O)C(C)(O)C3O)ccc(O)c12 (configuration not stated) | – | – | – | – | – | –
CCN(CC)c1ccc(-c2nnc(SCC(=O)N(CCOC)c3c(N)n(CC(C)C)c(=O)[nH]c3=O)o2)cc1 | – | – | – | 47.2 | – | –
Cc1cc(/C=N\NC(=O)CC(=O)NC2CCCCC2)c(C)n1-c1ccc(Cl)c(Cl)c1 | – | – | – | – | – | 24080
CCOC(=O)C1CCCN(C(=O)Cn2nc(C)n3c(cc4c(OC)cccc43)c2=O)C1 (configuration not stated) | – | 193.5 | – | – | – | –
c1ccc(-c2nc(NCc3cccnc3)c3ccccc3n2)cc1 | – | – | – | – | – | –
CCOC(=O)c1sc2nc(CC(=O)OC)nc(NCCN(CC)CC)c2c1C | – | 132.0 | – | – | – | 18785
